Several values for one entry are separate records, joined by “and”; a condition that tells them apart may be missing. Identical values can stand only once. Compounds without any hit were thinned out: in the full panel of roughly 83,000, 20% have a hit.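 Single-dose data. Exposure time 48 hours. Values below 10 considered active.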 Activity calls are given as the source filed them.
Tested on: MDA-MB-468 breast
Test: NCI-60 one-dose screen, 48 h (100 = growth as untreated, 0 = no growth, -100 = all killed)
Details: 10 µM unless noted

| SMILES | growth |
| --- | --- |
| ClCCN(CCCl)c1ccc(OCc2ccccc2)cc1 | 58.3% (inactive) |
| COC(=O)[C@@H](C)C[C@H](Cc1ccccc1)NC(=O)c1csc([C@@H](C[C@H](C(C)C)N(C)C(=O)C2(NC(=O)[C@H]3CCCCN3C)CCC2)OC(C)=O)n1 | 7.04% (active) |
| O=CN1N=C(c2ccc3c(c2)OCO3)CC1c1sc(N(CCCl)CCCl)nc1Cl (stereo not given) | 90.9% (inactive) |
| CNC(=O)CCl | 100% (inactive) |
| O=C(CC1(O)C(=O)N(Cc2ccccc2)c2ccc(F)cc21)c1ccc(C(=O)NCC2CCC3(CC2)OOC2(CCCCC2)OO3)cc1 (stereo not given) | -41.8% (active) |
| Oc1c(CCl)cc(Cl)cc1CCl | 113% (inactive) |
| CC1(C)N=C(N)N=C(N)N1c1ccc(CCCCc2ccc(S(=O)(=O)F)cc2)cc1 | -3.5% (active) |
| CNC(=O)Oc1ccc(Cl)cc1SSc1cc(Cl)ccc1OC(=O)NC | 85.2% (inactive) |
| CC1=C2[C@H]3OC(=O)[C@@H](C)[C@@H]3CC[C@@]2(C)C=CC1=O | 93.4% (inactive) |
| COc1cc2c(cc1OCc1ccccc1)C(CC(C)C)=[N+](C)CC2 | 2.12% (active) |
| O=C(Nc1ccc(Cl)cc1)Nc1nccs1 | 16.4% (inactive) |
| Oc1cccc2cccnc12 | 25% (inactive) and 96.3% (inactive) and 106% (inactive) |
| CC[C@H](C)[C@H](NC(=O)c1cccn1C)C(=O)N(C)[C@H](C[C@@H](OC(C)=O)c1nc(C(=O)N[C@@H](Cc2ccccc2)C[C@H](C)C(=O)OC)cs1)C(C)C | 25.9% (inactive) |
| Cc1cc(N(CCCl)CCCl)ccc1C=Nc1ccccc1-c1ccccc1 | 2.49% (active) |
| CC[C@@H](C)/C=C(C)/C=C/C(=O)c1c(O)c(-c2ccc(O)cc2)cn(O)c1=O | -25% (active) |
| COc1ccc(N)cc1OC | 109% (inactive) |
| CC12CCC(=O)C=C1C(O)CC1C2CCC2(C)C(O)CCC12 (stereo not given) | 104% (inactive) |
| Nc1c(F)cc(-c2nc3cc(F)ccc3[se]2)cc1Br | -35.4% (active) |
| O=C(O)c1cccc(CCl)c1 | 105% (inactive) |
| COC(=O)[C@@H](NC(=O)c1cn(CCC2CCCCC2)c2ccccc12)C(C)(C)C | 82.3% (inactive) |
| CCN1C(=O)NC(=O)C(C)(N2C(=O)c3c(F)c(F)c(F)c(F)c3C2=O)C1=O (stereo not given) | -6.73% (active) |
| COc1ccc(/C=C(/C)[N+](=O)[O-])cc1OC | -87.6% (active) and -87% (active) |
| Nc1nc(N)c(-c2ccc(Cl)c(Cl)c2)c(/C=C/c2ccc(S(=O)(=O)F)cc2)n1 | 103% (inactive) |
| C[C@@]1(CCCCCCCCCc2ccc(O)cc2)C[C@]2(C)OC(=O)C[C@@H]2OO1 | 64.8% (inactive) |
| CC1(C)CC2(CC(C)(C)c3cc(O)c(O)cc32)c2cc(O)c(O)cc21 | 83.1% (inactive) |

— PubChem BioAssay (NCI)
